The list is not random: actives were taken first. Their share in the collection is about 2.8%.
pCIP destab = p/CIP protein destabilization. Q05BA5. F442A p/CIP-EGFP cells, EGFP fluorescence, 16 h. decrease of EGFP signal, % at 10 µM. 0.01% of 290,000 active. AID 1984;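 active = EGFP signal decrease of at least 30% at 10 µM or well 3 SD below plate mean, unless failing retest; inactive = the rest, including hits failing retest or dose response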
AHR act = activates the human aryl hydrocarbon receptor. AID 2796. activation, % at 5 µM. P35869. 2.5% of 320,000 active. AHR-responsive luciferase reporter cells, luminescence; in the data active = activation above about 47%;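 note: 0% = vehicle wells and 100% = reference agonist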
Platelet DG rel = platelet dense granule release activity | human platelet-rich plasma, SFLLRN dense granule ATP release, luminescence | inhibition, %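 (compounds screened at 7.5 µM in platelet-rich plasma)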 | 0.22% of 300,000 active;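 active = mean replicate score, as percent of positive control, at or above 50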
PolyA inh = inhibitors of polyadenylation in S. cerevisiae; S. cerevisiae SKY197-pL101 polyadenylation reporter, beta-gal luminescence; efflux-impaired pdr1/pdr3 knockout yeast; score 100 = 6 SD above DMSO; 0.02% of 300,000 active; activity score, % at 12 µM;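 active = lowest replicate activity score at least 50, where 100 means six control SD above control mean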;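 note: yeast exposed to compound for 9 h at 30 °C; higher score means more reporter readthrough which indicates perturbed polyadenylation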
HIF act = HIF pathway transcriptional activation; activation, % at 7.5 µM (by protocol); 0.32% of 300,000 active; U2OS HRE-luciferase reporter, luminescence; normalized: DMSO 0%, desferrioxamine 100%;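 active = mean activation of at least 10% of the iron chelator positive control signal, with at least half of replicates also reaching 10%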
AHR act cf = confirmation of human aryl hydrocarbon receptor activators; activation, % at 9 µM; shares compounds with AHR act; human cells, AHR-responsive luciferase reporter, luminescence; AID 2845; 87% of 2,300 active; in the data active = activation above about 49%;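 note: HepG2 hepatoma cells carrying a DRE-driven firefly luciferase reporter; 0% = vehicle wells and 100% = reference agonist wells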
PXR counter = activates human PXR in AHR activator counter-screen | shares compounds with AHR act | cell-based PXR reporter, luciferase luminescence | activation, % at 11.6 µM | 88% of 2,300 active | AID 434939; in the data active = activation above about 11%;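 note: human hepatoma DPX-2 cells expressing full-length human PXR; 0% = DMSO and 100% = reference agonist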
Starred values were filed as active, the others as inactive; nt = not tested or not shown.

SMILES	pCIP destab	AHR act	Platelet DG rel	PolyA inh	HIF act	AHR act cf	PXR counter
Nc1c(C(=O)c2ccccc2)oc2ccc([N+](=O)[O-])cc12	-10.0	1.1	-1.4	4.6	2.5	nt	nt
COc1ccc(Cl)cc1C(=O)NNC(=O)c1[nH]c(C)c(C(C)=O)c1C	nt	81.1*	nt	nt	nt	96.3*	49.8*
COc1ccc(NS(=O)(=O)c2ccc3c(c2)N(C(C)=O)CC(C)S3)c(OC)c1 (stereo unspecified)	-21.8	0.5	8.5	-20.0	-0.4	nt	nt
CC(C)Oc1ccc2c(=O)c(-c3ccccc3)coc2c1	-10.2	-7.0	11.3	1.0	3.0	nt	nt
NS(=O)(=O)c1ccc(NC(=O)C(Sc2ccccc2)c2ccccc2)cc1 (stereo unspecified)	4.8	3.1	-2.0	-3.5	-0.1	nt	nt
O=C(COC(=O)/C=C/c1cccs1)NC(=O)Cc1ccccc1	-12.4	-1.0	3.9	2.3	0.2	nt	nt
CN(C)C(=O)COc1ccc(S(=O)(=O)c2ccc(OCC(=O)N(C)C)cc2)cc1	-5.3	101.6*	-11.0	4.8	-0.5	5.7	8.8
Cc1noc(C)c1C(=O)Nc1nc2ccc(F)cc2s1	nt	34.6	nt	nt	nt	nt	nt
O=C(NC1=C(Nc2ccc(F)cc2)C(=O)c2ccccc2C1=O)c1ccc(Cl)cc1	-7.0	88.1*	0.1	-23.2	0.6	90.0*	72.2*
CCOC(=O)c1[nH]c(=O)[nH]c1COC(=O)c1cc2ccccc2o1	-13.8	-1.5	-17.3	6.4	0.8	nt	nt
Cc1ccc(NC(=O)c2ccc(S(=O)(=O)N3CCCC3)cc2)nc1	nt	3.3	-25.6	-11.4	0.4	nt	nt
COc1ccc(C(=O)N/N=C(\C)CC(=O)NC2CCCCC2)c(OC)c1	-10.4	11.9	6.4	-2.7	-0.1	nt	nt
CCc1ccc(S(=O)(=O)/N=C2\C=CC(=O)c3ccccc32)cc1	6.4	111.5*	-6.2	nt	0.0	92.8*	163.7*
Cc1cccc(C(=O)O[C@@H]2[C@H](Cc3ccccc3)NS(=O)(=O)[C@H]3C[C@@H]4C=C[C@]23O4)c1	nt	-0.3	nt	nt	nt	nt	nt
Cc1nnc(SCC(=O)NCC2COc3ccccc3O2)s1 (stereo unspecified)	nt	-0.1	nt	nt	nt	nt	nt
CC(C)CNS(=O)(=O)c1ccc(S(=O)(=O)N2CCN(CCC#N)CC2)cc1	-13.4	1.1	6.3	-11.5	-0.2	nt	nt
Cc1ccc(C(=O)Nc2cccc(C(F)(F)F)c2)cc1Nc1ncnc2nc[nH]c12	-9.2	83.7*	0.0	-4.3	0.1	39.1	30.0*
CC(C)/C=N/Nc1nc(-c2ccc(Br)cc2)cs1	-1.3	140.6*	-0.8	-18.9	4.6	16.5	18.1*
CC(C)Oc1ccc(CNC(=O)Oc2ccccc2)cc1	-13.1	nt	-4.5	24.5	2.9	nt	nt
O=C1NC(c2ccc(Cl)cc2)Nc2ccccc21 (stereo unspecified)	-16.7	80.0*	1.6	-5.2	1.9	115.2*	25.3*
Cc1cc(C)n2nc(-c3cccc(Br)c3)cc2n1	9.0	106.9*	-1.0	-7.1	4.3	129.1*	17.6*
c1ccc(-c2csc(Nc3ccccn3)n2)cc1	-11.3	139.1*	2.0	-0.4	2.6	131.0*	15.9*
O=[N+]([O-])c1cc(/C=N\Nc2nc(-c3ccccc3)cs2)ccc1O	11.5	118.7*	-0.2	-17.5	0.5	39.4	3.5
Cc1[nH]nc(SCC(=O)N2CCC(C)CC2)c1[N+](=O)[O-]	-2.2	9.6	-1.1	-8.2	1.2	nt	nt
CCOCc1nnc(NC(=O)c2cc(Cl)ccc2OC)s1	-7.9	18.0	nt	1.2	0.6	nt	nt
SMILES	pCIP destab	AHR act	Platelet DG rel	PolyA inh	HIF act	AHR act cf	PXR counter
COc1ccc2nc(C)cc(N/N=C/c3ccccc3)c2c1	nt	142.2*	nt	nt	nt	95.6*	2.4
N#Cc1ccsc1NC(=O)C1CCN(S(=O)(=O)c2cccs2)CC1	nt	-2.5	11.1	-11.5	0.0	nt	nt
O=C(COC(=O)c1nc(Cl)ccc1Cl)Nc1ccc(Cl)cn1	nt	42.9	nt	nt	nt	nt	nt
CON/C=C(\C=Nc1ccc(Cl)cc1)c1ncc(C(F)(F)F)cc1Cl	-13.0	112.2*	-2.2	6.7	-0.3	93.1*	13.8*
Nc1c(C(=O)c2ccc(Br)cc2)oc2ccccc12	5.9	122.4*	4.0	-2.7	1.3	175.8*	nt
CN(C)c1ccc(-c2nc3cnccn3c2Nc2ccc3c(c2)OCCO3)cc1	-12.7	26.5	-4.8	18.8	1.7	nt	nt
C=C(C)COc1ccc(-c2[nH]ncc2Oc2ccccc2OC)c(O)c1	-17.4	98.0*	-1.8	4.0	0.1	55.5*	65.9*
O=C1c2ccccc2C(=O)c2c1ncn2-c1ccccc1	-3.5	87.2*	9.5	-21.2	-1.1	129.7*	32.6*

Screens: PubChem BioAssay, several laboratories
